Experimental findings from PubChem BioAssay AID624305 (National Center for Advancing Translational Sciences (NCATS), 2012) are described below.

Inconclusive results are not listed. Calls of active or inactive are those of the source. The call rests on the fitted dose curve; in most records, active means well fitted activation curve with a large enough effect; inconclusive means small, poorly fitted or top-dose-only effect; inactive means no such curve, though single readings can be large or run the other way.
Potency means the concentration at half of the fitted maximal effect.

The assay can be described thus: qHTS assay for re-activators of p53 using a Luc reporter: Hit Validation. Further: nearly all actives have a fitted effect of over 75% in size. On activation: 0% is about no effect. Particulars: p53-responsive luciferase reporter cells, luminescence, H1299 line expressing heat-sensitive Ala138Val p53; series mostly up to 46.1 µM. In a few lines:
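Hit confirmation with a 1:5 dilution series, at 37 deg C for 24 hrs, in H1299 cells co-expressing temperature-sensitive p53-A138V and p53-responsive luciferase. Nocodazole served as control; luminescence read after 10 min with detection reagent.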
For orientation: qHTS replaces the single test concentration by a dilution series.
On to `Nc1nonc1-n1nnc(C(=O)N/N=C/c2ccc(Br)cc2)c1CSC1=NCCS1`, for which the Potency is 3.66 µM (active). Same read-out and setting: with `COc1cc(NC(=O)C(C)C)ccc1NC(=O)c1ccco1` the figure was 7.31 µM (active). As to `Cc1ccc(C)n1-c1sc2c(c1C(=O)O)CCCC2`, the Potency entry is “inactive”.

`CC(C)CCn1cnc2c(sc3nc4c(cc32)CSC(C)(C)C4)c1=O`: the Potency was 0.517 µM (active). In the case of `OC1(C2(O)CC(c3ccccc3)ON2)CCCCC1` (configuration not stated), the Potency result was “inactive”. `Cc1cc(CC(C)C)n(-c2nc3ccccc3c(=O)n2OCC(N)=O)n1`: the Potency entry is “inactive”.

In the case of `Cc1ccc(C)c(Oc2cc(NC(=O)CCCn3nc(C)c([N+](=O)[O-])c3C)cc([N+](=O)[O-])c2)c1`, the Potency entry is “inactive”. Regarding `CCCCCNC(=O)N[C@H](C(=O)O)C(C)C`, the Potency result was “inactive”. For the molecule `Cc1cccc(-n2c(C)cc(C(=O)NC3CCCCC3)c2C)c1`, the Potency is 7.31 µM (active). Consider `Cc1ccc(NC(=O)c2ccc3nc[nH]c3c2)cc1C`, for which the Potency is 23.1 µM (active).

As to `CCc1ccc2c(CN(CC)Cc3nc4ccccc4c(=O)[nH]3)cc(=O)oc2c1`, the activation was -11.9% [at 9.22 µM] (inactive). Regarding `CCCCn1c(/C=N/Nc2nc3ccccc3[nH]2)nc2ccccc21`, the Potency is 23.1 µM (active).

Take `N#Cc1cccc(N=Cc2c(O)ccc3ccccc23)c1`: the Potency result was “inactive”. Still for that read-out and setting: with `CN(C)c1ccc(N=Cc2nc(-c3ccccc3)oc2OC(=O)c2cccc(Cl)c2)cc1` the figure was 2.06 µM (active).

On to `Cc1cc(C)nc(SCC(=O)OCC(=O)Nc2nc3ccccc3s2)n1`, for which the Potency entry is “inactive”. Turning to `CCOc1ccc(-n2c(SCc3nc(-c4cccs4)no3)nnc2-c2ccncc2)cc1`, the Potency entry is “inactive”. As for `O=C(N/N=C1\CCc2ccccc21)c1ccccc1O`, the Potency is 1.03 µM (active).
